Test results as given in PubChem BioAssay (NCATS).
Inconclusive results are not listed. Activity calls are given as the source filed them. Unless noted, the call rests on the fitted dose curve; in most records, active means well fitted curve in the direction sought with a large enough effect; inconclusive means small, poorly fitted or top-dose-only effect, or another doubt; inactive means no such curve, though single readings can be large; an effect the other way counts as inactive or inconclusive.

Legend:
[1] = AP1 Signaling Pathway (AID 357; active means well fitted curve in either direction with a large enough effect, not every such curve was filed as active)
Summary of the method: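 Beta-lactamase reporter under AP-1 response element, ME-180 background. Stimulus: EC50 EGF. Compound exposure 5 h, 37 °C. Detection: CCF4, 2.5 h RT, 460/530 nm. Values: AC50 from titration.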

[2] = NFAT Signaling Pathway (AID 444; active means well fitted curve in either direction with a large enough effect, not every such curve was filed as active); settings: Jurkat NFAT-bla M1, carbachol, beta-lactamase ratio, 5 h; at 17.2 µM (top of the series)
Summary of the method: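 Read-out: CCF4 FRET ratio (460 nm/530 nm) after 1 h RT dye loading, used for %activity and AC50 from titration series. Cells: Jurkat NFAT-β-lactamase/M1 line, treated with compound plus 1 uM carbachol for 5 h, 37 °C.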

[3] = Stat Signaling Pathway (AID 446; active means well fitted curve in either direction with a large enough effect, not every such curve was filed as active)
Summary of the method: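 Screening format detects activators and inhibitors alike: ME-180 SIE-bla cells stimulated at 40 pM IL-6 for 5 hrs with compound, then dual-emission beta-lactamase read at 405 nm excitation.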

[4] = target: Glucocorticoid receptor (Homo sapiens) (UniProt P04150); assay: GR-GFP Redistribution (AID 450;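 active means compounds whose dose series gives a full or clear partial fitted curve of increased nuclear translocation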); settings: U2OS GR-GFP nuclear translocation, laser cytometry, 2 h
Glucocorticoid receptor (Homo sapiens), sequence (P04150 whole entry, looked up): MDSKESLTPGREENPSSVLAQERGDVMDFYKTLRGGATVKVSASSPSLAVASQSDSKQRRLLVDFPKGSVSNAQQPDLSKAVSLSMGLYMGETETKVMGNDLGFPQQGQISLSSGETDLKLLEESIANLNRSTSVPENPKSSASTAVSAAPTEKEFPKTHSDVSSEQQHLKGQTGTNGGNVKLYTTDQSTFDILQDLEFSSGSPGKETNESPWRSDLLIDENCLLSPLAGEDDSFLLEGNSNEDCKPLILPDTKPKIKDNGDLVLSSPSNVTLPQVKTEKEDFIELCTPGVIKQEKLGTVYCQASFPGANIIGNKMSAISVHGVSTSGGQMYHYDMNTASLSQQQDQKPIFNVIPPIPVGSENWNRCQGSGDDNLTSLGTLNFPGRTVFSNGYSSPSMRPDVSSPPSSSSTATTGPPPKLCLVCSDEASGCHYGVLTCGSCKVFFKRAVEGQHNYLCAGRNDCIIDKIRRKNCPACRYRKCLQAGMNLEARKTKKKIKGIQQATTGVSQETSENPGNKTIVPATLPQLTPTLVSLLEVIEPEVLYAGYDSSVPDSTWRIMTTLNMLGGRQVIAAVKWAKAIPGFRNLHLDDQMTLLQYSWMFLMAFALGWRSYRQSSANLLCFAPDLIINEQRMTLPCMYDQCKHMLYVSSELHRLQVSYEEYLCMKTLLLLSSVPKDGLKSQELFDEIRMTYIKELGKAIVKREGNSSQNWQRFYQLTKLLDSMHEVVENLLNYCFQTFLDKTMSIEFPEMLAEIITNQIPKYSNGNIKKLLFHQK

[5] = qHTS Assay for Identification of Small Molecule Agonists for Hypoxia Response Element Signaling Pathway (AID 914; active means well fitted activation curve with a large enough effect in the signal ratio, with a control signal flat, not every such curve was filed as active; the % refers to the signal ratio); settings: ME-180 HRE-bla reporter, beta-lactamase ratio, CoCl2, 17 h; activation: active compounds read high
Summary of the method: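 qHTS titration; ME-180 HRE-bla cells; EC50 CoCl2 co-treatment, 17 h at 37 degrees Celsius; CCF4 dye, ex 405nm, em 460nm and 530nm; %Activity from ratio; AC50.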

[6] = tested on: Zika virus NS2B-NS3 protease (linked construct); assay: Primary screen NINDS Rhodamine qHTS for Zika virus inhibitors (AID 1347160)
Summary of the method: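 Kinetic fluorescence (Ex 480 nm, Em 540 nm) over 15 min with 1.5 microM Rhodamine110 peptide and 25 nM linked protease.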

[7] = OV-KATE Cancer Cell Toxicity qHTS against the NCATS CANVASS Library (AID 1347345)
Summary of the method: (§1)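 ATP content after 72 h treatment, detected by CellTiter-Glo luminescence (15min room-temperature development), reflects cell viability. Wells contained 1000 cells and received compounds at 11 concentrations.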

[8] = HPAF-II Cancer Cell Toxicity qHTS against the NCATS CANVASS Library (AID 1347346)
Summary of the method: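 HPAF-II cells at 1000 cells/well were treated with an 11-point concentration series for 72 hours at 37 degrees C. Viability read by CellTiter-Glo luminescence.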

[9] = UWB1.289 Cancer Cell Toxicity qHTS against the NCATS CANVASS Library (AID 1347347)
Summary of the method: as §1

[10] = OV-SAHO Cancer Cell Toxicity qHTS against the NCATS CANVASS Library (AID 1347348)
Summary of the method: as §1

[11] = Panc-1005 Cancer Cell Toxicity qHTS against the NCATS CANVASS Library (AID 1347349)
Summary of the method: as §1

[12] = COV-362 Cancer Cell Toxicity qHTS against the NCATS CANVASS Library (AID 1347352)
Summary of the method: (§2)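 Cells at 1000/well were given compound 4 h after plating in an 11-point series. Viability was read by CellTiter-Glo luminescence after 72 h at 37 degrees C.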

[13] = A2780 Cisplatin Sensitive Ovarian Cancer Cell Toxicity qHTS against the NCATS CANVASS Library (AID 1347353)
Summary of the method: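 A2780 cells, 750/well, settled 4 h at 37 °C, then treated with an 11-point compound series for 72 h. Viability was read as ATPLite luminescence after 10 min at room temperature, with bortezomib as control.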

[14] = UWB1.289-WTBRCA1 Cancer Cell Toxicity qHTS against the NCATS CANVASS Library (AID 1347354)
Summary of the method: as §2

[15] = HPAF-II 24hr Apoptosis Induction qHTS against the NCATS CANVASS Library (AID 1347356)
Summary of the method: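 HPAF-II cells (500/well) exposed to compounds in 11-point series for 24 h at 37 degrees C; caspase-3/7 activity read by Caspase-Glo luminescence after 15 min at room temperature. Doxorubicin titration as control.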

[16] = HEK293 18hr Apoptosis Induction qHTS against the NCATS CANVASS Library (AID 1347357)
Summary of the method: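 Natural products applied to HEK293 for 18 hr; Caspase-Glo 3/7 readout.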

[17] = HEK293 24hr Apoptosis Induction qHTS against the NCATS CANVASS Library (AID 1347359)
Summary of the method: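 Caspase-3/7 activation measured as luminescence from the DEVD-based Caspase-Glo reagent, 15 min at room temperature, following 24-hour compound treatment of HEK293 cells.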

[18] = tested on: NAD(P)H diaphorase (Clostridium kluyveri); assay: Diaphorse counterscreen qHTS: Assay Interference Panel against the NCATS CANVASS Library (AID 1347362)
Summary of the method: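 Counterscreen for coupling-enzyme interference: resorufin fluorescence from resazurin/NADH turnover, read after 5 min at room temperature. Compounds were tested over an 11-point series after 15 min dark preincubation with diaphorase in PBS-Tween.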

[19] = target: Luciferin 4-monooxygenase (Photinus pyralis) (UniProt P08659); assay: Firefly luciferase counterscreen qHTS: Assay Interference Panel against the NCATS CANVASS Library (AID 1347363)
Luciferin 4-monooxygenase (Photinus pyralis), sequence (P08659 whole entry, looked up): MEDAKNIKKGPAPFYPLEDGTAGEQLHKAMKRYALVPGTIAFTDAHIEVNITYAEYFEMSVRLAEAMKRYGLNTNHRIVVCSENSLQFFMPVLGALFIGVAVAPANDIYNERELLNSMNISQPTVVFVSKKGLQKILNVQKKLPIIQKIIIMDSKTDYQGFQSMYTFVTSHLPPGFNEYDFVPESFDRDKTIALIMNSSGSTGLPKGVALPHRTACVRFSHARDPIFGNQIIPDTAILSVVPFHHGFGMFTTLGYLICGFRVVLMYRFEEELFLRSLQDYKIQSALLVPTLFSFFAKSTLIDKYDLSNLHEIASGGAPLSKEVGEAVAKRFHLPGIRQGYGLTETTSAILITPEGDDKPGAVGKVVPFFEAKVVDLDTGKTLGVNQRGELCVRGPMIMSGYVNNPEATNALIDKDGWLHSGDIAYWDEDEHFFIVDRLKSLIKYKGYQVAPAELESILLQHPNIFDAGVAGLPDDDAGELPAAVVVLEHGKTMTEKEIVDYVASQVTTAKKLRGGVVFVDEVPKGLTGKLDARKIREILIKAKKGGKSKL
Summary of the method: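 Luminescence inhibition readout: compounds (11-point qHTS) sat 15 min at room temperature with substrate mix (0.013 mM luciferin and ATP), then firefly luciferase was added and signal read 5 min later.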

[20] = KB-3-1 Cancer Cell Toxicity qHTS against the NCATS CANVASS Library (AID 1347366)
Summary of the method: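 Cytotoxicity toward KB-3-1 cells (500/well, DMEM + 10% FBS) was scored by CellTiter-Glo luminescence following 72 hr exposure at 37C, with bortezomib titrated as control.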

[21] = G06 Cancer Cell Toxicity qHTS against the NCATS CANVASS Library (AID 1347368)
Summary of the method: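 G06 dog glioma cells, 500 per well, exposed 72 hr at 37C, 5% CO2 to compounds in an 11-point series. Cytotoxicity read as ATP content by CellTiterGlo luminescence.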

[22] = MCF7 Cancer Cell Toxicity qHTS against the NCATS CANVASS Library (AID 1347369)
Summary of the method: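 This 72 hr qHTS scored MCF7 viability by CellTiterGlo luminescence, with 500 cells/well; bortezomib titration ran as control.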

[23] = qHTS for ATAD5 Antagonist screened against the NCATS CANVASS Library (AID 1347370)
Summary of the method: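 HEK293T cells with stably integrated ATAD5-luciferase reporter, 2000/well, 5 h attachment; compounds plus 10 µM 5-fluorouridine, 16 h at 37 °C. Luciferase luminescence read, with CellTiter-Fluor viability read first.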

[24] = J3T Cancer Cell Toxicity qHTS against the NCATS CANVASS Library (AID 1347371)
Summary of the method: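 J3T dog glioma cells, 500 per well, treated 72 h at 37C with compounds (11-point qHTS); viability from ATP content by CellTiterGlo luminescence; bortezomib titration as control.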

[25] = target: Nuclear receptor subfamily 1 group I member 3 (Homo sapiens) (UniProt Q14994); assay: qHTS for Constitutive Androstane Receptor (CAR) Antagonist screened against the NCATS CANVASS Library (AID 1347372)
Nuclear receptor subfamily 1 group I member 3 (Homo sapiens), sequence (Q14994 whole entry, looked up): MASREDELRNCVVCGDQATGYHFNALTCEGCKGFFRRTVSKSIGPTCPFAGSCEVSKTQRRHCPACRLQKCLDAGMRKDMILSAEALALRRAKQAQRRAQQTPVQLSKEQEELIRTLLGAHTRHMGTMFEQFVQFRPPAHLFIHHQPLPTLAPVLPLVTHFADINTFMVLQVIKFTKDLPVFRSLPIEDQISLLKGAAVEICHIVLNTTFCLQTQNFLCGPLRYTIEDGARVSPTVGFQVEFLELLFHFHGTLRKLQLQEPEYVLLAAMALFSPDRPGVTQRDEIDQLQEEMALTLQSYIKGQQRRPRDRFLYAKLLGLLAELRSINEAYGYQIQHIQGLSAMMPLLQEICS
Summary of the method: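 HepG2-CYP2B6-hCAR double-stable cells plated, 4hr attach; cpd pin-transferred; CITCO 50 nM final; 24hr 37C/5% CO2; CellTiter-Fluor 1hr (fluorescence), then ONE-Glo luminescence.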

[26] = target: Nuclear receptor subfamily 1 group I member 3 (Homo sapiens) (UniProt Q14994); assay: qHTS for Constitutive Androstane Receptor (CAR) Agonist screened against the NCATS CANVASS Library (AID 1347373)
Summary of the method: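 HepG2 cells stably carrying hCAR and a CYP2B6-2.2kb luciferase reporter, treated 24hr at 37C with compounds plus 1.5uM PK11195; activation by ONE-Glo luminescence, viability by CellTiter-Fluor.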

[27] = qHTS for Hypoxia signaling pathway (HIF-1) antagonists against the NCATS CANVASS Library (AID 1347374)
Summary of the method: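 HRE-bla ME-180 cells in medium with 0.5% dialyzed FBS received compounds (11-point series) plus CoCl2 (60 uM addition stock) for 17 hrs at 37C. Beta-lactamase activity read with CCF4 (405 nm ex, 460/530 nm em); CellTiter-Glo viability measured in same wells.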

[28] = qHTS for Inflammasome Signaling Inhibitors: IL-1-beta AlphaLISA screen against the NCATS CANVASS Library (AID 1347379)
Summary of the method: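 THP-1 cells pretreated 1 hr with compound (up to 57.5 uM final), then stimulated with LPS (250 ng/mL final) and ATP (1.25 mM final). Secreted IL-1B measured by AlphaLISA after 16 hr; glyburide as positive control.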

[29] = qHTS for Antimalaria activity screened against the NCATS CANVASS Library (AID 1347380)
Summary of the method: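 Red blood cells infected with P. falciparum Dd2 (2.5% hematocrit final, 0.3% parasitemia) were exposed to compounds in an 11-point qHTS series for 72 hr at 37C under 5% O2 and 5% CO2. Lysis buffer with SYBR Green was then added for 18 hr, and fluorescence was read at 485/535 nm.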

[30] = Inflammasome Signaling qHTS Counterscreen: IL-1-beta AlphaLISA counterscreen against the NCATS CANVASS Library (AID 1347381)
Summary of the method: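 Cell-free interference check: compounds added to medium spiked with 4 pg purified IL-1β. Anti-IL-1β acceptor beads (6 ug/mL) with 0.6 nM biotinylated antibody added for 1 h at RT, then streptavidin donor beads (24 ug/mL) for 30 min in the dark. AlphaLISA read at 680/615 nm.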

[31] = Cytotoxicity qHTS for assessment of Hepg2 cells membrane integrity screened against the NCATS CANVASS Library (AID 1347387)
Summary of the method: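 HepG2 cells (2000/well) attached overnight, then exposed 5 hr at 37C to compounds in an 11-point series (0.59 nM - 46 uM final). LDH release from damaged membranes read fluorometrically (CytoTox-ONE; 560/590 nm) after 10 min at room temperature.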

[32] = qHTS for Activators of p53 Stress Response Pathway screened against the NCATS CANVASS Library (AID 1347388)
Summary of the method: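 Beta-lactamase reporter driven by p53 response elements in HCT-116 cells, read as the 460 nm/530 nm emission ratio after CCF4 loading, following 16 h of exposure to an 11-point series. Cell viability was measured in the same wells by CellTiter-Glo luminescence.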

[33] = qHTS assay for small molecule disruptors of mitochondrial membrane potential screened against the NCATS CANVASS Library (AID 1347389)
Summary of the method: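 HepG2 cells (2,000/well) plated overnight, then exposed to compounds in 11-point qHTS series for 1 h at 37C before 30 min Mito-MPS dye; depolarization read as fall in red aggregate (590 nm) to green monomer (535 nm) fluorescence.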

[34] = Secretion counterscreen for inhibitors of the SERCaMP assay screened against the NCATS CANVASS Library (AID 1347390)
Summary of the method: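 Natural products are titrated in an 11-point series up to 77 uM onto SH-SY5Y-GLuc STOP cells for 20 h. Secreted reporter activity is measured as coelenterazine-driven luminescence, with Brefeldin A on each plate.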

[35] = qHTS for activators of Nrf2/ARE signaling pathway screened against the NCATS CANVASS Library (AID 1347391)
Summary of the method: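 ARE-bla HepG2 beta-lactamase reporter cells exposed to compounds for 16 h at 37C; CCF4 substrate 2 h, fluorescence at ex 405 nm, em 460/530 nm. Viability by CellTiter-Glo luminescence.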

[36] = qHTS for activators of dead-cell proteases activity screened against the NCATS CANVASS Library (AID 1347392)
Summary of the method: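 Compounds are pin-transferred onto attached HepG2 cells, giving 11 final concentrations. After 5 h at 37C, AAF-aminoluciferin reagent is added and luminescence is recorded at room temperature.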

[37] = qHTS for inhibitors of ER calcium dysfunction: SERCaMP assay screened against the NCATS CANVASS Library (AID 1347393)
Summary of the method: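 Thapsigargin-induced ER calcium depletion drives GLuc-SERCaMP secretion from SH-SY5Y cells; compounds given 16 h beforehand were scored by lowered coelenterazine luminescence after 4 h challenge.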

[38] = Vero-766 cells viability qHTS against the NCATS CANVASS Library: Counterscreen for Zika virus inhibition assay (AID 1347394)
Summary of the method: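 Counterscreen for toxicity: Vero 766 cells exposed 72 h to an 11-point compound series, viability by CellTiter-Glo.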

[39] = qHTS for inhibitors of Wild type Zika virus screened against the NCATS CANVASS Library (AID 1347396)
Summary of the method: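 Protection against wild-type Zika cytopathic effect is measured in African green monkey Vero 766 cells exposed to an 11-point compound series. Surviving cells are quantified by CellTiter Glo luminescence after 72 h.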

[40] = qHTS for inhibitors of Rabies Virus screened against the NCATS CANVASS Library (AID 1347402; calls by dose curve)

CNCCc1c[nH]c2ccccc12
inactive: outcome [1] | activity change, negative = inhibition [2] -6.51% | outcome [3] | Potency [4] > 20.6 µM | activation [5] -14% | Potency [6] | Potency [7] | Potency [8] | Potency [9] | Potency [10] | Potency [11] | Potency [12] | Potency [13] | Potency [14] | outcome [15] | Potency [16] | Potency [17] | outcome [18] | outcome [19] | Potency [20] | Potency [21] | Potency [22] | Potency [23] | Potency [24] | Potency [25] | outcome [26] | Potency [27] | Potency [28] | Potency [29] | outcome [30] | outcome [31] | Potency [32] | Potency [33] | Potency [34] | Potency [35] | Potency [36] | Potency [37] | Potency [38] | Potency [39] | outcome [40]
